Data on 7 sequences can be found in the supplement of paper PMC6555819.

Holding throughout (experiment): PBM binding z-score (relative to random genomic background probes); higher = stronger binding; sequences stand for … in GC…GCGATTGACAGCGTAGAATGAAGG
Test [1] deals with FXR:RXRa (NR concentration 270 nM, RXRa partner concentration 90 nM). In short, it runs like this:
(§1)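 Ligand-free nuclear receptor dimers were bound for 1 h to custom Agilent 4×180K protein-binding microarrays. Detection used antibodies against each partner (one per run). Binding z-scores rest on regression-normalized fluorescence, with random background probes as the reference.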

Test [2] relates to LXRa:RXRa (NR concentration 270 nM, RXRa partner concentration 90 nM). In short, it runs like this: as §1
In test [3] the test system is LXRa homodimer (NR concentration 270 nM). In short, it runs like this: as §1
For test [4], the system named is LXRb:RXRa (NR concentration 270 nM, RXRa partner concentration 90 nM). The procedure, abridged: as §1
The subject of test [5] is LXRb homodimer (NR concentration 270 nM). In short, it runs like this:
as §1

The test system of test [6] is PPARa:RXRa (NR concentration 270 nM, RXRa partner concentration 90 nM). In short, it runs like this: as §1
Test [7] has as its system PPARg:RXRa (NR concentration 180 nM, RXRa partner concentration 90 nM). In short, it runs like this:
as §1

Test [8] deals with PPARg:RXRa 270nM:90nM, anti-RXR (NR concentration 270 nM, RXRa partner concentration 90 nM). The procedure, abridged:
as §1

The subject of test [9] is PPARg:RXRa 30nM:10nM, anti-RXR (NR concentration 30 nM, RXRa partner concentration 10 nM). The procedure, abridged: as §1
In test [10] the test system is PPARg:RXRa 90nM:30nM, anti-RXR (NR concentration 90 nM, RXRa partner concentration 30 nM). The procedure, abridged:
as §1

Test [11] has as its system PPARg:RXRa DBDmut IVT, anti-RXR (DBD mutation: RXRa K156A/R161A, NR concentration 270 nM, RXRa partner concentration 90 nM). In short, it runs like this:
as §1

Test [12] deals with PPARg:RXRa IVT, anti-PPARg (NR concentration 270 nM, RXRa partner concentration 90 nM). The procedure, abridged: as §1
Test [13] relates to PPARg DBDmut:RXRa IVT, anti-PPARg (DBD mutation: PPARg1 K132A/R137A, NR concentration 270 nM, RXRa partner concentration 90 nM). The procedure, abridged:
as §1

The subject of test [14] is PPARg DBDmut IVT, anti-PPARg (DBD mutation: PPARg1 K132A/R137A, NR concentration 270 nM). The procedure, abridged: as §1
Test [15] concerns PPARg homodimer (NR concentration 180 nM). In short, it runs like this:
as §1

Test [16] concerns PXR:RXRa (NR concentration 270 nM, RXRa partner concentration 90 nM). In short, it runs like this:
as §1

In test [17] the test system is PXR homodimer (NR concentration 270 nM). In short, it runs like this:
as §1

Test [18] relates to RARa:RXR (NR concentration 270 nM, RXRa partner concentration 90 nM). In short, it runs like this: as §1
In test [19] the test system is RARa homodimer (NR concentration 270 nM). The procedure, abridged:
as §1

In test [20] the test system is RARb:RXRa (NR concentration 270 nM, RXRa partner concentration 90 nM). The procedure, abridged: as §1

For the sequence GCTAGCATGCCATTTGGGTCACTCAATGACGGGC, the PBM binding z-score in test [1] was 0.122; in test [2], -0.0732; in [3] it was -0.46; in test [4], 0.0644; in test [5], -0.628; in [6], 1.05. The PBM binding z-score in test [7] is 0.819; in test [8] it was 0.752; in test [9] it was -0.349; in test [10] it was 0.397; in [11] it was 0.671; in test [12], 1.3. Moreover, the PBM binding z-score in [13] is 0.0302; in test [14], -0.739; in test [15], -0.305; in test [16], 0.247; in test [17], -0.745; in [18], 0.851. Also, the results for the PBM binding z-score in test [19] and in test [20] were -0.41 and 1, respectively.
Turning to GCGGCTGGGGCATCAGCAGGTTACCATAACTTAA, the PBM binding z-score was -0.5 in test [1]; -0.215 in test [2]; -0.622 in test [3]; 0.239 in [4]; -0.602 in test [5]; 0.602 in test [6]. The PBM binding z-score in test [7] was -0.0151; in [8], -0.415; in [9], -0.593; in test [10] it was -0.53; in test [11], -0.444; in test [12], 0.118. Besides, the PBM binding z-score in test [13] is -1.33; in test [14] it was -0.84; in test [15] it was 0.149; in test [16], 0.178; in test [17] it was -0.595; in test [18] it was 0.635. Further, the PBM binding z-score in test [19] was -0.988; in test [20], 0.966.
Consider TGAATGAGGTTATAAGATCAGGTAACGTTGCAAA, for which the PBM binding z-score is 1.34 in test [1]; 1.33 in test [2]; -0.261 in test [3]; 1.28 in test [4]; 0.248 in test [5]; 2.76 in test [6]. The PBM binding z-score in [7] worked out at 1.42; in test [8], 1.99; in [9] it was 1.02; in [10] it was 1.46; in test [11], 1.19; in [12], 1.74. The PBM binding z-score in test [13] was 0.858; in test [14] it was 0.555; in [15], 0.252; in [16], 0.996; in test [17], 0.0498; in [18] it was 1.59. Also, the PBM binding z-score in test [19] worked out at 0.49; in [20], 1.12.
CGTCAAAGTTCAACTAAGGTAGCGTAAAGCACGC: the PBM binding z-score in test [1] amounted to 6.83; in test [2], 6.17; in test [3], 3.78; in test [4] it was 4.01; in [5], 1.98; in test [6], 4.8. In addition, the PBM binding z-score amounted to 4.84 in [7]; 5.37 in test [8]; 1.94 in [9]; 4.03 in [10]; 0.387 in test [11]; 1.51 in [12]. The PBM binding z-score in test [13] is -0.0827; in test [14], 0.743; in [15], 3.4; in test [16], 5.03; in [17], 4.13; in test [18] it was 3.8. Further, the PBM binding z-score in [19] stood at 2.16; in test [20], 5.15.
For the sequence CCTACTGGGCCACGAAAGGTCATAGATTCAGTGA, the PBM binding z-score worked out at 3.74 in [1]; 5.02 in test [2]; 4.02 in test [3]; 4.2 in test [4]; 0.194 in test [5]; 4.78 in test [6]. Moreover, the PBM binding z-score was found to be 4.68 in test [7]; 4.98 in test [8]; 2.28 in [9]; 4.2 in test [10]; 5.75 in [11]; 6.04 in test [12]. Also, the PBM binding z-score in test [13] turned out to be 0.35; in test [14], 1.08; in test [15], 3.16; in test [16] it was 4.97; in test [17] it was 0.915; in [18] it was 5.39. Further, the PBM binding z-score amounted to 0.471 in test [19] and 4.03 in test [20].
As to AATACAGGGTCATCATAGGCCAGAGTACGCACAG, the PBM binding z-score was found to be 6.85 in test [1]; 6.83 in [2]; 2.28 in test [3]; 4.77 in test [4]; 1.57 in test [5]; 5.63 in test [6]. Besides, the PBM binding z-score came out at 6.31 in test [7]; 5.66 in test [8]; 2.51 in [9]; 4.41 in test [10]; 2.62 in test [11]; 3.98 in test [12]. Further, the PBM binding z-score in [13] came out at 1.5; in test [14], 0.916; in test [15], 1.8; in test [16], 4.42; in [17], 1.01; in test [18] it was 4.65. The PBM binding z-score in test [19] stood at 1.25; in test [20], 4.25.
As for TAGCCGAGGTCATGCGGGCCAGTATAGTGTCGGC, the PBM binding z-score in test [1] is 7.46; in [2], 5.94; in [3], 1.69; in test [4], 4.64; in [5], 1; in test [6], 6.24. The PBM binding z-score in test [7] came to 6; in test [8], 6.15; in test [9] it was 2.74; in test [10] it was 4.56; in test [11], 1.88; in [12], 4.29. The PBM binding z-score is 1.82 in test [13]; 0.598 in [14]; 2.81 in [15]; 5.79 in test [16]; 2.14 in [17]; 6.18 in test [18]. Moreover, the values for the PBM binding z-score in test [19] and in test [20] were 0.453 and 5.17, respectively.
